Test results published in PubChem BioAssay AID504850 (National Center for Advancing Translational Sciences (NCATS), 2011).
Screen size: about 2,300 compounds; about 1,200 (52%) were called active. Not shown: some 34% with an inconclusive outcome. The call rests on the fitted dose curve; in most records, active means well fitted inhibition curve with a large enough effect; inconclusive means small, poorly fitted or top-dose-only effect, or effect the other way; inactive means no such curve, though single readings can be large or run the other way. The set was probably picked from earlier hits. The list shows a part of the results.

assay: Confirmation screen for delayed death inhibitors of the malarial parasite plastid, 48 hour incubation; further: nearly all actives have a fitted effect of over 65% in size; details: P. falciparum-infected erythrocytes, luciferase growth; series mostly up to 28.7 µM
Source text: The goal of this screen is to discover new antimalarial compounds that act by inhibiting the development of the apicoplast in the malarial parasite Plasmodium falciparum. The biochemical processes that make this organelle essential for erythrocytic stage parasites are not well understood. However, antibiotics, such as azithromycin and tetracycline, which target the apicoplast translational machinery, have a potent antimalarial effect. […] We have developed a cell-based assay that measures parasite growth based on the expression of an integrated copy of a firefly luciferase reporter. To detect small molecules that cause this "delayed death phenotype, erythrocytes infected with the luciferase-expressing parasites were incubated with compounds for either one or two generations, corresponding to 48 and 96 hours, respectively. Compounds that inhibit parasite growth in the second generation, but not the first, should be enriched in antimalarials that target the apicoplast. Growth inhibition is detected by a decrease in luciferase activity. MLPCN Grant: R21 NS059500 Assay Provider: David Fidock and Eric Ekland, Columbia University Keywords: NIH Roadmap, MLPCN, MLI, MLSMR, qHTS, NCGC, qHTS, malaria, luciferase, viability
Four microliters of culture medium (RPMI 1640 with 0.5% w/v Albumax (GIBCO), 24 mM sodium bicarbonate and 10 ug/mL gentamycin) were dispensed by a Multi-drop Combi into white solid 1536-well plates (Grenier) and 23 nL compound was added by a pin tool. Four microliters of infected erythrocytes (2% hematocrit, 0.1% parasitemia final concentration) in culture medium were dispensed and the plates incubated for 48 hours at 37 C in 5% CO2. Two microliters of luciferase detection reagent was added and luminescence was detected by a ViewLux (PerkinElmer) reader.
Potency means the concentration at half of the fitted maximal effect.

SMILES	Potency
COc1cc(-c2ccc(Nc3ccccc3C(=O)O)c(OC)c2)ccc1Nc1ccccc1C(=O)O	12.6 µM (active)
CC[n+]1ccc(/C=C/c2c[nH]c3ccccc23)cc1	0.355 µM (active)
CCOC(=O)c1cc(-c2ccccc2)sc1NC(=O)C(C)OC(=O)c1cccnc1Cl (stereo not given)	11.2 µM (active)
COc1ccc(C(=O)/C(=C\c2ccco2)N2C=CC=CC2=C(C#N)C#N)cc1	15.8 µM (active)
C=CCNC(=O)c1onc(CSc2ccccc2CC)c1C(=O)O	inactive
C=CCn1cccc(/C=C/C(=O)c2ccc(C(C)(C)C)cc2)c1=S	1.26 µM (active)
Fc1cccc(CNc2ncnc3ccc(-c4ccc5c(c4)OCO5)cc23)c1	10 µM (active)
Cc1ccc(-n2cc(CN3CCC(CO)(Cc4cccc(C(F)(F)F)c4)CC3)cn2)cc1	7.94 µM (active)
CC1CCCCN1C(=O)COC(=O)c1cccc(NS(=O)(=O)c2ccccc2)c1 (stereo not given)	inactive
O=C(OCC(=O)N1CCN(c2ccccc2)CC1)c1cc(Cl)ccc1[N+](=O)[O-]	inactive
N=c1c2c(n(Cc3ccc(Cl)cc3)c3c1CCC3)CCC2	0.562 µM (active)
COc1ccccc1-n1c(=S)[nH]c2c(sc(=S)n2-c2ccc(C)cc2C)c1=O	3.16 µM (active)
COc1ccc(C(=O)/C=C/c2cccnc2)c(OC)c1	7.94 µM (active)
COc1ccc(S(=O)(=O)NCc2ccco2)cc1-c1nnc2c3ccccc3c(C)nn12	11.2 µM (active)
Cc1cccc(OCC(=O)NNc2c3ccccc3nc3ccccc23)c1	11.2 µM (active)
O=C(O)c1cc(-c2ccc3ccccc3c2)nc2ccc(F)cc12	inactive
O=C(CC1Sc2ccccc2NC1=O)OCc1cc(=O)oc2cc(O)ccc12 (stereo not given)	11.2 µM (active)
Cc1ccccc1-c1cc(C(=O)n2cccn2)c2cc(Cl)ccc2n1	inactive
Cc1ccc(S(=O)(=O)N2CCN(C(=O)c3cc(S(=O)(=O)N(C)C)ccc3N3CCCC3)CC2)c(C)c1	12.6 µM (active)
Cc1ccc(Cn2c(C)nc3c(c2=O)c2nc4ccccc4nc2n3Cc2ccco2)cc1	7.08 µM (active)
CCC(=O)N1CCN(c2ccc(NC(=O)c3ccc([N+](=O)[O-])o3)cc2Cl)CC1	12.6 µM (active)
CC(=O)N1CCc2cc(S(=O)(=O)N3CC(C)CC(C)C3)ccc21 (stereo not given)	11.2 µM (active)
O=S(=O)(c1ccc(OCC(O)CN2CCN(c3ccc(F)cc3)CC2)cc1)N1CCOCC1 (stereo not given)	11.2 µM (active)
Cc1cccc2c1NC(=O)/C2=C\C(=O)c1cccs1	inactive
Cc1cccc(Cn2nc(C(C)(C)C)cc2C(=O)Nc2ccc(F)cc2)c1	4.47 µM (active)
